# Screening results from PubChem.
# TRPM1 prom inh: inhibitors of MITF-dependent TRPM1 promoter reporter, primary screen, cell-based, SK-MEL-5, single point, luciferase; actives 0.83% (n = 330,000); SK-MEL-5 TRPM1 promoter luciferase, 24 h; inhibition, % at 12.5 µM; AID 488899, 2010;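 active = mean inhibition across replicates of 60% or more, whatever share of single replicates reaches that level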
# HIF-2a block: HIF-2a reporter inhibitors, primary screen, luminescence, 786-0 RCC cells. 786-0 RCC cells HIF-2a reporter, luciferase luminescence, overnight. inhibition, % at 18.8 µM. actives 0.72% (n = 360,000). AID 624352, 2012;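 active = inhibition of the luminescence signal of 40% or more relative to plate controls, in a single-dose primary screen at 18.75 µM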
# LMP1 NFkB inh: EBV LMP1-driven NF-kappaB luciferase reporter inhibitors, primary screen, cell-based, luminescence, single point; inhibition, % at 12.5 µM; LMP1-induced NF-kappaB luciferase reporter cells; actives 0.69% (n = 350,000); in the data active = inhibition above about 41%;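 also: 0% = neutral control wells and 100% = reference inhibitor control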
# TROY NFkB inh: inhibitors of TROY-driven NF-kB signaling, primary screen, Q293 LMP1-TROYcd cells, NF-kB luciferase, uHTS; actives 0.98% (n = 360,000); inhibition, % at 10 µM; Q293 LMP1-TROYcd NF-kB luciferase reporter, 4 h;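 active = compounds whose plate-normalised and pattern-corrected inhibition of the luciferase reporter signal at the single screening dose is 50% or more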
# Shn3 3UTR inh: reduction of Shn3 3'UTR firefly luciferase signal, primary screen, Schnurri-3 inhibitor project, cell-based, Clone20 osteoblasts, set 2; Clone20 osteoblast Shn3 3'UTR firefly luciferase, 24 h; inhibition, % at 12.5 µM; actives 0.52% (n = 360,000);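 active = mean inhibition of at least 75% with every replicate also reaching 75%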;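 also: 0% = median of neutral control wells and 100% = pilot-screen positive control compound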
# TWEAK-Fn14 inh: inhibitors of TWEAK-Fn14 signaling, primary screen, luciferase reporter cells, uHTS | TWEAK-stimulated Fn14 reporter cells, luciferase luminescence, 8 h | inhibition, % at 10 µM | actives 2% (n = 360,000) | AID 1159606, 2016; in the data active = inhibition above about 50%
# Mdm2-MdmX confirm: retested Mdm2-MdmX interaction blockers, confirmation, cell-based, luminescence, single concentration, set 2 | shares compounds with HIF-2a block | SaOS-2 split-luciferase Mdm2/MdmX complementation | inhibition, % at 8 µM | actives 99% (n = 740);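 active = mean inhibition of the luminescence signal across two replicates at or above 26 percent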
# HIF-2a inh conf: HIF-2a reporter inhibitor retest, confirmation, luminescence, 786-0 RCC cells | HIF-2a luciferase reporter luminescence, overnight | AID 651580, 2012 | shares compounds with HIF-2a block | inhibition, % at 18.8 µM | actives 56% (n = 1,800);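 active = mean inhibition across four replicates of at least 40 percent at the single tested concentration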
# HIF-1a cs: HIF-1a luciferase reporter signal reduction – MiaPaCa-2 cells, single concentration, counter-screen for HIF-2a inhibitor project, confirmation | shares compounds with HIF-2a block | MiaPaCa-2 HIF-1a luciferase reporter, desferoxamine, overnight | inhibition, % at 18.8 µM | actives 72% (n = 1,800);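 active = mean inhibition of the reporter signal across four replicates at the single tested dose of 50% or more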
# Numbers without * were called inactive; ? = inconclusive; . = no result given. Sampled rows, rich in hits. Any-hit rate of the full collection: about 3.4%.
SMILES,TRPM1 prom inh,HIF-2a block,LMP1 NFkB inh,TROY NFkB inh,Shn3 3UTR inh,TWEAK-Fn14 inh,HIF-2a inh conf,HIF-1a cs,others
CC(C)Cc1nc2oc3c(Cl)ncnc3c2c2c1CCCC2,3,75*,11,73*,9,9,45*,100*,
Oc1ccc(-c2csc(Nc3ccc4c(c3)OCO4)n2)c(O)c1,-49,-311,-80,-22,-77,15,.,.,
CCOC(=O)C1=C(O)/C(=C/c2ccc(-c3ccccc3C(=O)O)o2)SC1=Nc1ccc(OC)cc1,4,9,1,3,-13,22,.,.,
O=C(N/N=C/c1ccccc1O)c1cccc2ccccc12,30,-59,38,-16,85,-19,.,.,
COc1cccc(C(O)c2ncc(-c3cccc(F)c3)[nH]2)c1 (stereo not drawn),.,-48,.,-19,-56,-8,.,.,
O=C(Nc1ccc(F)cc1)Nc1cc(OCC(F)(F)F)cc(OCC(F)(F)F)c1,81*,13,28,53*,90*,54*,.,.,Mdm2-MdmX confirm=93*
CC(C)CN=C(NS(=O)(=O)c1ccccc1)C(Cl)(Cl)Cl,86*,92*,19,51*,65,99*,93*,105*,
COc1ccccc1-c1cc(SC)c(C#N)c(=O)o1,15,42*,7,47,-24,44,33,-9,
CCC(C)N(CC(=O)Nc1cccc(C)c1C)C(=O)CCl (stereo not drawn),14,51*,37,8,-50,60*,46*,54*,Mdm2-MdmX confirm=103*
CCOC(=O)C1CCN(C(=O)Nc2ccc3snnc3c2)CC1,-2,52*,-4,3,-5,18,50*,12,
CN1CCN(CC(=O)N2CCn3c4c(c5cc(C6CCCCC6)ccc53)CCCC42)CC1 (stereo not drawn),65*,3,-77,15,47,-55,.,.,Mdm2-MdmX confirm=103*
N#Cc1ccc(CC(=O)c2ccccc2)[nH]c1=O,-4,-2,0,-1,2,20,.,.,
CC(C)N=C(NC#N)SCc1ccccc1F,-1,-4,-8,3,-6,15,.,.,
CCc1ccccc1NC(=O)CNC(=O)CNC(=O)c1cccs1,-1,12,12,9,-10,16,.,.,
O=C(CSc1nnc(NC(=O)c2ccccc2)s1)NC1CCCC1,-28,-61,1,-39,-28,17,.,.,
Cc1cc(C)c2nc(C(F)(F)F)c(C#N)c(N)c2c1,-20,12,40,22,11,70*,.,.,Mdm2-MdmX confirm=83*
CCOc1cc(/C=C2\CN(CC)C/C(=C\c3ccc(O)c(OCC)c3)C2=O)ccc1O,93*,93*,-111,35,97*,100*,.,.,Mdm2-MdmX confirm=102*
COc1ccccc1/C=C/C(=O)c1c2c(c(C)[nH]c1=O)CCCC2,64*,73*,15,35,-31,86*,63*,88*,Mdm2-MdmX confirm=103*
CC(C)(C)OC(=O)C[C@H]1C/C=C\C[C@H](CC(=O)N(CCO)Cc2ccccc2)C(=O)N[C@@H](c2ccccc2)COC1=O,-2,6,-1,9,24,0,.,.,
O=C(NCc1ccc(F)cc1)C(c1ccc(Cl)cc1)N(C(=O)c1csnn1)C1CC1 (stereo not drawn),-4,3,-5,12,10,14,.,.,
NCCCCCc1nnc(SCc2ccccc2Cl)o1,25,68*,-8,-1,26,3,83*,68*,
Cc1c(C(=O)Nc2nonc2-c2ccc(F)cc2)oc2ccc(F)cc12,11,-7,12,39,9,79*,.,.,Mdm2-MdmX confirm=90*
O=[N+]([O-])c1ccc(-c2nc(C(Cl)Cl)c3ccccc3n2)cc1,66*,-29,20,34,67,-36,.,.,Mdm2-MdmX confirm=102*
CNc1nnc(Sc2ncccc2[N+](=O)[O-])s1,6,-14,2,6,.,31,.,.,
Cc1nonc1NC(=O)CSc1nc(C2CCCCC2)nc2ccccc12,0,45*,-6,16,-7,47,30,68*,
SMILES,TRPM1 prom inh,HIF-2a block,LMP1 NFkB inh,TROY NFkB inh,Shn3 3UTR inh,TWEAK-Fn14 inh,HIF-2a inh conf,HIF-1a cs,others
O=C(Nc1cccc(C(=O)O)c1)Nc1ccccc1Cl,47,40*,?,-51,10,-13,32,-65,
CN1CCN(C(=O)CCS(=O)(=O)c2cc3c(cc2Cl)NC(=O)CO3)CC1,-8,5,8,3,5,12,.,.,
C=C1C(=O)O[C@@H]2C[C@@H](C)[C@@H]3C=CC(=O)[C@@]3(C)[C@@H](OC(C)=O)[C@H]12,.,.,.,.,.,.,.,.,Mdm2-MdmX confirm=102*
COc1ccccc1NC(=O)COC(=O)c1c(NC(C)=O)sc(C)c1C,.,-43,-13,-5,21,4,.,.,
COc1cc(C(=O)NCc2ccccc2)ccc1OC(F)F,17,14,-3,5,-2,32,.,.,
Cc1cc([N+](=O)[O-])ccc1NC(=O)/C=C/c1cccs1,-62,-228,-11,-56,-39,-8,.,.,
C=CC[C@H]1C=C[C@@H](C(C(=O)OC)C(=O)OC)CN1C(C)=O,-8,18,7,8,-22,-17,.,.,
O=Cc1ccccc1-c1cn(CCCOCc2ccccc2)nn1,0,-5,-18,-8,-4,-4,.,.,
Cc1ccc(NC(=O)c2cc3ccccc3oc2=O)cc1S(=O)(=O)N(C)C,76*,81*,64*,90*,84,102*,88*,88*,
N=C(N)c1ccc(O)cc1,2,15,6,8,-7,4,.,.,
COC(=O)[C@@]1(Cc2ccccc2)[C@H]2C(=O)N(C)C(=O)[C@H]2[C@H]2CN=C(SCc3ccc(C#N)cc3)N21,-11,11,0,-5,-12,2,.,.,
